Measurements: PubChem BioAssay
For part of these data: Potency and affinity values are given separately. Activity calls are given as the source filed them.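 The calls were made as follows, unless noted: active = calcium signal cut by more than 3 SD below the full-agonist control yet still positive, in both repeats and the earlier primary screen; inactive = the rest.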

What was measured:
[1] = tested on: TRPC4 beta (transient receptor potential cation channel C4), mouse; test: activators of mouse TRPC4 channel, confirmation, cell-based, Fluo4 calcium, HEK293 TRPC4beta/mu-opioid, duplicates, 10 µM (AID 2426;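 active = fluorescence ratio normalized to control raised more than 50% in primary screen plus both repeat runs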); conditions: Fluo4 calcium fluorescence, at 10 µM; stronger effect = higher value
[2] = tested on: transient receptor potential cation channel C4 beta (TRPC4), mouse; test: activators of mouse TRPC4 channel, confirmation, cell-based, second round, Fluo4, HEK293 TRPC4beta/mu-opioid, 1 µM (AID 2461;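 active = primary screen active and over 50% activation in each of two duplicate runs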); conditions: Fluo4 calcium fluorescence, at 1 µM; stronger effect = higher value
[3] = tested on: TRPC4 (transient receptor potential cation channel C4 beta), mouse; test: positive allosteric modulators of mouse TRPC4, confirmation, cell-based, second round, Fluo-4, HEK293 TRPC4beta/mu-opioid, 1 µM (AID 2554;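 active = primary screen hit whose fluorescence ratio, in both repeats, exceeds the weak agonist control mean by 3 SD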); conditions: DAMGO EC20, Fluo-4 calcium flux, at 1 µM; stronger effect = higher value
[4] = tested on: TRPC4 beta (transient receptor potential cation channel C4), mouse; test: positive allosteric modulators of mouse TRPC4, confirmation, cell-based, Fluo-4, HEK293 TRPC4beta/mu-opioid (AID 2555;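 active = primary screen hit whose calcium fluorescence ratio, in both repeats, exceeds the weak agonist control mean by 3 SD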); conditions: DAMGO EC20, Fluo-4 calcium flux, at 10 µM; stronger effect = higher value
[5] = target: Short transient receptor potential channel 4 (Mus musculus) (UniProt Q9QUQ5); test: inhibitors of mouse TRPC4 channel, confirmation, cell-based, Fluo4, HEK293 TRPC4beta/mu-opioid (AID 2636); conditions: DAMGO, Fluo4 calcium flux, at 10 µM; stronger effect = higher value
[6] = target: Short transient receptor potential channel 4 (Mus musculus) (UniProt Q9QUQ5); test: inhibitors of mouse TRPC4 channel, confirmation, cell-based, second round, Fluo4, HEK293 TRPC4beta/mu-opioid, 1 µM (AID 2637;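 active = calcium signal ratio cut to more than 3 SD under the fully stimulated control mean yet still positive, in both repeats and the primary screen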;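 as to inhibition: percent of integrated ratio relative to wells lacking test compound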); conditions: Fluo4 calcium flux, DAMGO, at 1 µM; stronger effect = higher value
[7] = target: Short transient receptor potential channel 4 (Mus musculus) (UniProt Q9QUQ5); test: mouse TRPC4 channel activators, dose response, cell-based, HEK293 TRPC4/mu-opioid, Fluo-4 calcium (AID 434937;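 active = primary screen activator hit with a dose response curve and TRPC4 channel activation at any tested dose; inactive = no activation, no dose response, or not a primary hit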)
[8] = target: Short transient receptor potential channel 4 (Mus musculus) (UniProt Q9QUQ5); test: TRPC4 positive allosteric modulators, dose response, cell-based, HEK293 TRPC4/mu-opioid, Fluo-4 calcium, EC20 DAMGO (AID 434941;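 active = earlier screen potentiator hit that boosts the TRPC4 ion channel at some dose, with a dose response; inactive = no potentiation, no dose response, or not a prior hit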;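 also: calcium entry triggered by an EC20 dose of DAMGO at the co-expressed mu-opioid receptor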)
[9] = target: Short transient receptor potential channel 6 (Mus musculus) (UniProt Q61143); test: inhibition of mouse TRPC6 channel, confirmation, selectivity assay for TRPC4 inhibitor project, cell-based, HEK293, membrane potential dye, duplicate (AID 434948;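 active = active in primary screen and both duplicates, each dropping signal beyond three positive-control SD with fluorescence still positive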); conditions: HEK293 TRPC6, membrane potential dye fluorescence, at 10 µM, stimulated with maximal-effect acetylcholine; stronger effect = higher value
[10] = target: Short transient receptor potential channel 6 (Mus musculus) (UniProt Q61143); test: activation of mouse TRPC6 channel, confirmation, selectivity assay for TRPC4 activator project, cell-based, HEK293, membrane potential dye, duplicate (AID 434950;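 active = membrane potential signal rise above negative control mean plus 3 SD in both duplicates, also active in the earlier TRPC4 screen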;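 as to activation: 0% = buffer only wells and 100% = acetylcholine maximal-effect wells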); conditions: HEK293 TRPC6, membrane potential fluorescence, at 10 µM; stronger effect = higher value
[11] = target: Short transient receptor potential channel 6 (Mus musculus) (UniProt Q61143); test: TRPC6 potentiation by TRPC4 potentiator hits, confirmation, selectivity assay for TRPC4 potentiator project, HEK293 cells, membrane potential dye, duplicate (AID 434952;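 active = compound raising the membrane signal above positive-control mean plus 3 SD in both repeats, and a primary screen hit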); conditions: HEK293 TRPC6, membrane potential dye fluorescence, at 10 µM, maximal acetylcholine added after compound; stronger effect = higher value
[12] = target: Short transient receptor potential channel 4 (Mus musculus) (UniProt Q9QUQ5); test: calcium flux activators in TRPC4/5HT1a cells, counter-screen for TRPC4 activator project, cell-based, second counter screen, HEK293 TRPC4/5HT1a, Fluo-4 (AID 434977;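 active = calcium signal rise above buffer-control mean plus 5 SD in both duplicates, and also a hit in the primary screen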); conditions: Fluo-4 calcium flux, at 10 µM; stronger effect = higher value
[13] = calcium flux inhibitors in TRPC4/5HT1a cells, confirmation, counter-screen for TRPC4 inhibitor project, cell-based, second counter screen, HEK293 TRPC4/5HT1a, Fluo-4 (AID 434978;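 active = primary screen active whose calcium signal fell more than 3 SD beyond the full-serotonin control mean in both duplicate plates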;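 as to outcome: serotonin given first at submaximal then at maximal dose after compound preincubation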); conditions: Fluo-4 calcium flux, at 10 µM, serotonin added to trigger calcium flux; stronger effect = higher value
[14] = tested on: TRPC4 (mouse), co-expressed with 5HT1a in HEK293; test: calcium flux potentiators in TRPC4/5HT1a cells, confirmation, counter-screen for TRPC4 potentiator project, cell-based, second counter screen, HEK293 TRPC4/5HT1a, Fluo-4 (AID 434979;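 active = signal rise over 3 SD above mean of control wells given weak agonist, in both repeats and first screen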); conditions: Fluo-4 calcium flux, at 10 µM, serotonin added at its EC20 dose; stronger effect = higher value
[15] = calcium flux activation in mu-opioid HEK293 cells, confirmation, counter-screen for TRPC4 activator project, cell-based, HEK293 mu-opioid receptor line (AID 449723;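 active = hit in primary screen, with calcium signal over 5 SD above buffer well mean in both duplicates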;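 also: counter screen cells carry the mu-opioid receptor alone and lack TRPC4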); conditions: Fluo-4 calcium fluorescence, at 10 µM; stronger effect = higher value
[16] = calcium flux enhancement in mu-opioid HEK293 cells, confirmation, counter-screen for TRPC4 allosteric potentiator project, cell-based, HEK293 mu-opioid receptor line (AID 449724;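 active = calcium signal rise more than 3 SD above the low-dose agonist control mean, in both duplicate plates and the primary screen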); conditions: Fluo-4 calcium flux, at 10 µM, compound added before EC20 DAMGO stimulus; stronger effect = higher value

Chain of Short transient receptor potential channel 6 (Mus musculus) (Q61143 whole entry, looked up): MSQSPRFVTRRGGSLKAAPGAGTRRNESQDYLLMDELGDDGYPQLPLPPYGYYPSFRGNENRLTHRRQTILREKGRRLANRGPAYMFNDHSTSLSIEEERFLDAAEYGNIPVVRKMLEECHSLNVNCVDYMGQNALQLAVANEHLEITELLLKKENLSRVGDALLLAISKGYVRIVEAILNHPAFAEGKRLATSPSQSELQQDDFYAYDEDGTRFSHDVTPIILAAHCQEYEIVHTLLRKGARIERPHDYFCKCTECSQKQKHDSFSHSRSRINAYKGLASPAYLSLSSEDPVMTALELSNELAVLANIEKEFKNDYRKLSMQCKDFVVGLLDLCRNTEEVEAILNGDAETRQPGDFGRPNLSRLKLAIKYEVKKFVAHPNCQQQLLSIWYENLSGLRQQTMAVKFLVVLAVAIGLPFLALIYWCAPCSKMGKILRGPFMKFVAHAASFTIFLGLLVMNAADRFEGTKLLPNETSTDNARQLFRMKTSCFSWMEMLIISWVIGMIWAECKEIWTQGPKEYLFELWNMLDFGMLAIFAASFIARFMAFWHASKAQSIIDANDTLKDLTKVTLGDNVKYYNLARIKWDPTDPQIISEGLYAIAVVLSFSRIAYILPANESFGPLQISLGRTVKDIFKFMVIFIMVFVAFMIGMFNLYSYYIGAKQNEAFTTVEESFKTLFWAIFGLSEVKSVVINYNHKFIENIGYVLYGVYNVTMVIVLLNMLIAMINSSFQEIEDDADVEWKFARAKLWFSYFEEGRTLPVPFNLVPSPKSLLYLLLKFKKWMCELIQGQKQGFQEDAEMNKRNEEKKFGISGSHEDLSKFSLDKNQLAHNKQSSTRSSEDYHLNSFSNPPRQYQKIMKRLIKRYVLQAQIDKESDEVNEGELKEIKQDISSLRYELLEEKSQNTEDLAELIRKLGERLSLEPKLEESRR
Chain of Short transient receptor potential channel 4 (Mus musculus) (Q9QUQ5 whole entry, looked up): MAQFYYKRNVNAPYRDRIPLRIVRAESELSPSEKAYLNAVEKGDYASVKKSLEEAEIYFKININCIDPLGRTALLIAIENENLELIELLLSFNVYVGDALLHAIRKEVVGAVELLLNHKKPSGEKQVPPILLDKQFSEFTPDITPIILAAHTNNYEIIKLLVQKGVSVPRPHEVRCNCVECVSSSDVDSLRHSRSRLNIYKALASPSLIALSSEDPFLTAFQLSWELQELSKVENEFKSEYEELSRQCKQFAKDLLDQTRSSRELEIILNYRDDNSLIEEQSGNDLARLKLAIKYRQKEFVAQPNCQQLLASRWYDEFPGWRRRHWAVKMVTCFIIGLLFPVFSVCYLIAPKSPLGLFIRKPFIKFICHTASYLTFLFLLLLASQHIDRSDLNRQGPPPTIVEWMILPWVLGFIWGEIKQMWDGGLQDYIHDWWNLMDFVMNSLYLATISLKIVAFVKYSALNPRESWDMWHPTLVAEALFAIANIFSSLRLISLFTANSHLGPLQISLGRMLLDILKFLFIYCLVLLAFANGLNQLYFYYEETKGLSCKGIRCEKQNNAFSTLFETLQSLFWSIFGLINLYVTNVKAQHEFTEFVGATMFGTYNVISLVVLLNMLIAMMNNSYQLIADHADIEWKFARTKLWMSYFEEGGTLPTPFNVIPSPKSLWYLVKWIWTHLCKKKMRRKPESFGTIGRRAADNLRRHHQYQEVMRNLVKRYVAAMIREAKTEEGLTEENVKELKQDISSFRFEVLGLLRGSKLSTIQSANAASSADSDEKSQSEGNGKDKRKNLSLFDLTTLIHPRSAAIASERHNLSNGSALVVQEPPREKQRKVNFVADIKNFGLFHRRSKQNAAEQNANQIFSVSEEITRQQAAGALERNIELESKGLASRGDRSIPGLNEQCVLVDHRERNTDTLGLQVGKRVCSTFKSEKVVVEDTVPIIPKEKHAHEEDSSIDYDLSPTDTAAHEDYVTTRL

CCOC(=O)CSc1nc2c(sc(=S)n2Cc2ccco2)c(=O)n1-c1ccccc1
active: inhibition [5] 68% | inhibition [6] 42%
inactive: outcome [1] | outcome [2] | outcome [3] | outcome [4] | outcome [7] | outcome [8] | outcome [9] | outcome [10] | outcome [11] | outcome [12] | outcome [13] | outcome [14] | outcome [15] | outcome [16]

Cc1c(C(=O)NCC(c2ccco2)N(C)C)oc2c(Cl)cccc12 (stereo not given)
active: inhibition [5] 94% | inhibition [6] 70%
inactive: outcome [1] | outcome [2] | outcome [3] | outcome [4] | outcome [7] | outcome [8] | outcome [9] | outcome [10] | outcome [11] | outcome [12] | outcome [13] | outcome [14] | outcome [15] | outcome [16]

O=C(C[N+]1(CC#Cc2ccccc2)CCCCC1)c1ccc(Cl)cc1
inactive: outcome [1] | outcome [2] | outcome [3] | outcome [4] | outcome [6] | outcome [7] | outcome [8] | outcome [9] | outcome [10] | outcome [11] | outcome [12] | outcome [14] | outcome [15] | outcome [16]
active: inhibition [5] 86% | inhibition [13] 40.2%

Clc1cccc(COn2c(-c3ccc(Cl)cc3Cl)nc3ncccc32)c1
active: inhibition [5] 83% | inhibition [6] 45% | inhibition [13] 41.3%
inactive: outcome [1] | outcome [2] | outcome [3] | outcome [4] | outcome [7] | outcome [8] | outcome [9] | outcome [10] | outcome [11] | outcome [12] | outcome [14] | outcome [15] | outcome [16]

CC(C)(C)CC(C)(C)NCC(O)COc1ccc2c(c1)CCC2 (stereo not given)
inactive: outcome [1] | outcome [2] | outcome [3] | outcome [4] | outcome [6] | outcome [7] | outcome [8] | outcome [9] | outcome [10] | outcome [11] | outcome [12] | outcome [13] | outcome [14] | outcome [15] | outcome [16]
active: inhibition [5] 100%

CCCc1cc(=O)[nH]c(SCC(=O)Nc2sc3c(c2C#N)CCCC3)n1
inactive: outcome [1] | outcome [2] | outcome [3] | outcome [4] | outcome [6] | outcome [7] | outcome [8] | outcome [9] | outcome [10] | outcome [11] | outcome [12] | outcome [13] | outcome [14] | outcome [15] | outcome [16]
active: inhibition [5] 85%

COc1ncnc2sc3c(c12)CCCC3
inactive: outcome [1] | outcome [2] | outcome [3] | outcome [4] | outcome [6] | outcome [7] | outcome [8] | outcome [9] | outcome [10] | outcome [11] | outcome [12] | outcome [13] | outcome [14] | outcome [15] | outcome [16]
active: inhibition [5] 93%

CN(CC1CCCN(CCc2cccc(C(F)(F)F)c2)C1)C(=O)c1cc2ccccc2o1 (stereo not given)
inactive: outcome [1] | outcome [2] | outcome [3] | outcome [4] | outcome [6] | outcome [7] | outcome [8] | outcome [9] | outcome [10] | outcome [11] | outcome [12] | outcome [14] | outcome [15] | outcome [16]
active: inhibition [5] 85% | inhibition [13] 1.18%

Cn1c(=O)c2c(nc(SCc3cccnc3)n2Cc2ccc(F)cc2)n(C)c1=O
active: inhibition [5] 79% | inhibition [13] 22.8%
inactive: outcome [1] | outcome [2] | outcome [3] | outcome [4] | outcome [6] | outcome [7] | outcome [8] | outcome [9] | outcome [10] | outcome [11] | outcome [12] | outcome [14] | outcome [15] | outcome [16]

CCCCN(Cc1ccccc1)C(=O)C1CCN(Cc2sccc2C)CC1
inactive: outcome [1] | outcome [2] | outcome [3] | outcome [4] | outcome [7] | outcome [8] | outcome [9] | outcome [10] | outcome [11] | outcome [12] | outcome [14] | outcome [15] | outcome [16]
active: inhibition [5] 90% | inhibition [6] 46% | inhibition [13] 32.5%

N#Cc1c(-c2cccs2)nc(SCc2ccc(Cl)cc2)[nH]c1=O
active: potentiation [4] 15% | inhibition [5] 99% | inhibition [6] 40% | inhibition [13] 11.9%
inactive: outcome [1] | outcome [2] | outcome [3] | outcome [7] | outcome [8] | outcome [9] | outcome [10] | outcome [11] | outcome [12] | outcome [14] | outcome [15] | outcome [16]

CC(=O)N1CCN(c2ccccc2NC(=O)c2cccs2)CC1
active: inhibition [5] 76% | inhibition [6] 43%
inactive: outcome [1] | outcome [2] | outcome [3] | outcome [4] | outcome [7] | outcome [8] | outcome [9] | outcome [10] | outcome [11] | outcome [12] | outcome [13] | outcome [14] | outcome [15] | outcome [16]

CCCn1c(=O)c2ccccc2n2c(SCCOc3ccc(C)cc3)nnc12
inactive: outcome [1] | outcome [2] | outcome [3] | outcome [4] | outcome [6] | outcome [7] | outcome [8] | outcome [9] | outcome [10] | outcome [11] | outcome [12] | outcome [14] | outcome [15] | outcome [16]
active: inhibition [5] 77% | inhibition [13] 46.3%

CCN(C(=O)c1c(-c2ccccc2Cl)noc1C)C1CCCCC1
active: inhibition [5] 71% | inhibition [13] 38.5%
inactive: outcome [1] | outcome [2] | outcome [3] | outcome [4] | outcome [6] | outcome [7] | outcome [8] | outcome [9] | outcome [10] | outcome [11] | outcome [12] | outcome [14] | outcome [15] | outcome [16]

Cc1ccc(NC(=O)CN2CCc3ccccc3C2)cc1S(=O)(=O)N1CCOCC1
active: inhibition [5] 92% | inhibition [6] 46% | activation [10] 30.5%
inactive: outcome [1] | outcome [2] | outcome [3] | outcome [4] | outcome [7] | outcome [8] | outcome [9] | outcome [11] | outcome [12] | outcome [13] | outcome [14] | outcome [15] | outcome [16]
